Assay [1] has as its system PRMT1 (protein arginine N-methyltransferase 1). Kind of assay: small molecules binding arginine methyltransferase PRMT1 – biochemical, small-molecule microarray, 635 nm fluorescence, primary screen (AID 1088).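 Also: binding of Prmt1 protein to compounds spotted on small-molecule microarray slides.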 Conditions: higher = more signal.
Assay [2] is described as follows: growth effects on S. cerevisiae YJM789 – YJM789 clinical isolate, OD600, 24 h, basal, primary screen (AID 1089).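 Also: growth of clinical yeast isolate S. cerevisiae YJM 789 seeded 1000 cells per well; test concentration not given here.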 Conditions: higher = more signal, called active from +8 up or from −8 down.
Assay [3] can be described thus: S. pombe growth modifiers, basal conditions – strain 972, OD600, 24 h, no modulator, primary screen (AID 1090).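 Also: basal condition with compound alone and no growth modifier present; test concentration not given here.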 As to conditions: S. pombe 972 growth, higher = more signal, called active from +8 up or from −8 down.
Assay [4] is described as follows: budding yeast growth modifiers under rapamycin – strain BY4716, OD600, 96 h, primary screen (AID 1091). Also: test concentration not given here. Conditions: S. cerevisiae BY4716 + rapamycin, higher = more signal, called active from +8 up or from −8 down.
Assay [5] addresses Torsin-1A-interacting protein 2 (Homo sapiens) (UniProt Q8NFQ8). The experiment in a line: small molecules binding lysate-expressed LULL1 – cell lysate, human LULL1 lysate, 635/667 nm fluorescence, primary screen (AID 1092).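 Also: probe is lysate of COS7 cells overexpressing human LULL1; score merges per-feature 667 nm fluorescence with signal-to-noise.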 As to conditions: small-molecule microarray, hLULL1 lysate binding, 635 nm fluorescence; higher = more signal.
Assay [6] can be described thus: optical density change of DRC41 E. coli – strain DRC41, OD650, 24 h, E. coli filamentation project, primary screen (AID 1093).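 Also: MC1000 strain lacking acrAB efflux and sulA so SOS filamentation is blocked; test concentration not given here.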 Conditions: E. coli DRC41 growth, higher = more signal, called active from +8 up or from −8 down.
The nature of assay [7]: probe aLefty2 binding to arrayed compounds – biochemical, biotinylated probe, 635/667 nm fluorescence, primary screen (AID 1094).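 Also: score merges spot fluorescence near 667 nm with spot signal-to-noise ratio.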 As to conditions: small-molecule microarray, higher = more signal.
Assay [8] deals with Noggin (protein binding on small-molecule microarray). The experiment in a line: small molecules binding Noggin protein – biochemical, 635/667 nm fluorescence, primary screen (AID 1095).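 Also: score merges 667 nm feature fluorescence with signal to noise over triplicate slides.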 As to conditions: 635 nm fluorescence, higher = more signal.
Assay [9] deals with Neurogenic locus notch homolog protein 3 (Homo sapiens) (UniProt Q9UM47). The experiment in a line: small molecules binding NOTCH3 protein – biochemical, 635/667 nm fluorescence, primary screen (AID 1096). As to conditions: small-molecule microarray, 635 nm fluorescence, higher = more signal.
Neurogenic locus notch homolog protein 3 (Homo sapiens), sequence (Q9UM47 whole entry, looked up): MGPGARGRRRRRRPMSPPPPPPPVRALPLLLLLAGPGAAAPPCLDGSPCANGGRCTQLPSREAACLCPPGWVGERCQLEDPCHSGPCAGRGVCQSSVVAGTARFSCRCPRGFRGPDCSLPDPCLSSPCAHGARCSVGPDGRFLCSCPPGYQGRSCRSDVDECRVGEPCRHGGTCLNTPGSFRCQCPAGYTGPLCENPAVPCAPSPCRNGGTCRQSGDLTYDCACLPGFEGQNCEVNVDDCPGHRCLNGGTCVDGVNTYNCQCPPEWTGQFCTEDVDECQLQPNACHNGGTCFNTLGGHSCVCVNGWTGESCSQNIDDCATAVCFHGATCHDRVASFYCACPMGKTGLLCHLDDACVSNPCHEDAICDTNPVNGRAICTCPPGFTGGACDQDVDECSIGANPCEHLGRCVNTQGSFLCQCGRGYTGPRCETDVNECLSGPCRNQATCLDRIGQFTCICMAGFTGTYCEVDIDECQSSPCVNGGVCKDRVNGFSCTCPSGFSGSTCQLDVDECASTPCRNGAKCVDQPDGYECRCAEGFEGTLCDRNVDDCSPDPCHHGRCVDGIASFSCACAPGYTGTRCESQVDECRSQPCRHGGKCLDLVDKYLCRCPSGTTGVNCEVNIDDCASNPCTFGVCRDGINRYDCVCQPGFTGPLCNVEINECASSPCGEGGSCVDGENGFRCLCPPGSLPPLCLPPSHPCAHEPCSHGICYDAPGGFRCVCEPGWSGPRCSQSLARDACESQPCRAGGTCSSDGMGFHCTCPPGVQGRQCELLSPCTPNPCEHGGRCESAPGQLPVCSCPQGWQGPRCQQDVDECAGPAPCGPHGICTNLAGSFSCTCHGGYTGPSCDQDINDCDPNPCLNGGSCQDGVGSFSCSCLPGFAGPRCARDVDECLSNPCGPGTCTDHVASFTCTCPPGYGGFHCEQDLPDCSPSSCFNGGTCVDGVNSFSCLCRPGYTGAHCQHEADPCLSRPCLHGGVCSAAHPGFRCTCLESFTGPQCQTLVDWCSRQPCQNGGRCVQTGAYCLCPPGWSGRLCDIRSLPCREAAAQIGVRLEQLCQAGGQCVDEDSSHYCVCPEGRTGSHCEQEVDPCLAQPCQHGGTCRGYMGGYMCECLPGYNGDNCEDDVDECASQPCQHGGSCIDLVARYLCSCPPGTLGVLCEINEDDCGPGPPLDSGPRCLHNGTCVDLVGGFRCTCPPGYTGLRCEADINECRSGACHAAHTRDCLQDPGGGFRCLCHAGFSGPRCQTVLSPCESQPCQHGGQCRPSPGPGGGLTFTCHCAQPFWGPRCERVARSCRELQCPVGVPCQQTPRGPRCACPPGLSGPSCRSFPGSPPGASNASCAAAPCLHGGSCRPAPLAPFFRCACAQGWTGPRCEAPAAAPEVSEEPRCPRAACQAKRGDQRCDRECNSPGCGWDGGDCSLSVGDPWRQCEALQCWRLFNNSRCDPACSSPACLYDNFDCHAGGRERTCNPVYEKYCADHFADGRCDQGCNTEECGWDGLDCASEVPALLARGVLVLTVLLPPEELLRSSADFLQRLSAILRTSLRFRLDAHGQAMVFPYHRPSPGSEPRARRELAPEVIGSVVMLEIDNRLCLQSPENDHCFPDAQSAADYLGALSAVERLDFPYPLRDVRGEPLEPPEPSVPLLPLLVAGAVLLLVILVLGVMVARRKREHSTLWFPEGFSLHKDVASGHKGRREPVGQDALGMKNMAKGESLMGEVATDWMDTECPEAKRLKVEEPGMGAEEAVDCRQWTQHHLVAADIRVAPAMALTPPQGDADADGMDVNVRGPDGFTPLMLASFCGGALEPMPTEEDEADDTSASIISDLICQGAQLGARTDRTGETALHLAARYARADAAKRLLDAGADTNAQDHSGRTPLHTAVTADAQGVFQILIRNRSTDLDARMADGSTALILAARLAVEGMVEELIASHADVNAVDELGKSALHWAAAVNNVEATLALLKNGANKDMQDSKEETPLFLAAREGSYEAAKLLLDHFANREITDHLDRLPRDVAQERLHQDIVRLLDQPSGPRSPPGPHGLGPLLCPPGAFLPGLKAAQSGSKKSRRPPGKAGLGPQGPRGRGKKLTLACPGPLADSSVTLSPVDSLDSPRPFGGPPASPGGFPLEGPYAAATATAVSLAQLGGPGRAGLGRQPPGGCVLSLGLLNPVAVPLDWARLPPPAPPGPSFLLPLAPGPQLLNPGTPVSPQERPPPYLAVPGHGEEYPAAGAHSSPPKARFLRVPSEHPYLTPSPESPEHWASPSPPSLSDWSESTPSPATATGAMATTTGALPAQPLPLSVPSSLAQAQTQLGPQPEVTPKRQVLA
Assay [10] is described as follows: probe aEGFR binding to arrayed compounds – biochemical, biotinylated probe, 635/667 nm fluorescence, primary screen (AID 1097).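 Also: probe is a biotinylated anti-EGFR antibody binding compounds printed on slides; score combines fluorescence near 667 nm and signal to noise of each spot.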 Conditions: small-molecule microarray, higher = more signal.
In assay [11] the test system is Plasmodium falciparum Sir2 (PF13_0152, Sir2A). The experiment in a line: Plasmodium falciparum Sir2A binding compounds – biochemical, small-molecule microarray, 635 nm fluorescence, primary screen (AID 1098).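 Also: score merges spot fluorescence intensity with its signal-to-noise ratio.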 Conditions: fluorescence 635 nm, higher = more signal.
The nature of assay [12]: probe aDKK1 binding to arrayed compounds – biochemical, biotinylated probe, 635/667 nm fluorescence, primary screen (AID 1099).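 Also: score merges 667nm spot fluorescence with signal to noise across triplicate slides; reference of the scale not given here.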 As to conditions: small-molecule microarray, higher = more signal.
Assay [13] can be described thus: probe aCHRDL2 binding to arrayed compounds – biochemical, biotinylated probe, 635/667 nm fluorescence, primary screen (AID 1100). As to conditions: small-molecule microarray, higher = more signal.
Assay [14] can be described thus: change in splice reporter luminescence, either direction, cell-based, HEK293, spliceosome inhibition project, primary screen (AID 1101).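 Also: HEK293 cells carrying a splicing-competent luciferase reporter gene; test concentration not given here.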 As to conditions: HEK293 splicing luciferase reporter, 24 h, higher = more signal, called active from +8 up or from −8 down. For orientation: Reporter assays use an easily measured gene product as a stand-in for the process of interest.

Assay [15] concerns the target Fibroblast growth factor 10 (Homo sapiens) (UniProt O15520). The experiment in a line: compounds binding fibroblast growth factor 10 – biochemical, small-molecule microarray, 635 nm fluorescence, primary screen (AID 1102). Conditions: FGF10 binding, fluorescence 635 nm, higher = more signal.
Assay [16] concerns glycogen synthase kinase-3 (GSK3A per assay name; protocol says GSK3B). The experiment in a line: compounds binding glycogen synthase kinase-3 – biochemical, small-molecule microarray, 635 nm fluorescence, GSK3A, primary screen (AID 1103). Also: the record names both GSK3A and GSK3B. Conditions: fluorescence 635 nm, higher = more signal.
Assay [17] has as its target Epidermal growth factor receptor (Homo sapiens) (UniProt P00533). The experiment in a line: compounds binding epidermal growth factor receptor – biochemical, small-molecule microarray, 635 nm fluorescence, primary screen (AID 1104).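 Also: score merges 667 nm emission intensity with spot signal to noise over triplicate slides.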 Conditions: EGFR binding, higher = more signal.
Assay [18] deals with Follistatin-related protein 3 (Homo sapiens) (UniProt O95633). The experiment in a line: compounds binding follistatin-related protein 3 – biochemical, small-molecule microarray, 635 nm fluorescence, primary screen (AID 1105).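 Also: score merges emission near 667 nm and signal to noise per printed spot across three slides.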 Conditions: FSTL3 binding, higher = more signal.
Follistatin-related protein 3 (Homo sapiens), sequence (O95633 whole entry, looked up): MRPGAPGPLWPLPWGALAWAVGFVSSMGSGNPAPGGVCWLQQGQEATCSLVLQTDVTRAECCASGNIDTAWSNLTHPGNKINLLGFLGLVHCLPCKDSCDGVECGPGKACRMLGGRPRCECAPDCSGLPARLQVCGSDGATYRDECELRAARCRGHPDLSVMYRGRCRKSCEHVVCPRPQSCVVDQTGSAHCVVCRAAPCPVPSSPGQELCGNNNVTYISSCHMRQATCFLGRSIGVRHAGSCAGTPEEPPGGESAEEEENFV
Assay [19] has as its target Dickkopf-related protein 1 (Homo sapiens) (UniProt O94907). The experiment in a line: small molecules binding DKK1 protein – biochemical, small-molecule microarray, 635 nm fluorescence scan, primary screen (AID 1106).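 Also: score merges emission near 667 nm with signal to noise over three replicate slides.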 As to conditions: higher = more signal.
The subject of assay [20] is Inhibin beta A chain (activin A). The experiment in a line: small molecules binding activin A – biochemical, small-molecule microarray, 635 nm fluorescence scan, primary screen (AID 1107).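 Also: mouse activin A protein probed at 4.33 µg/mL on printed slides; score merges bound-protein fluorescence near 667 nm with spot signal-to-noise.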 Conditions: INHBA, higher = more signal.

For 5 molecules, composite z-score and z-score results are on record in PubChem BioAssay.

Active and inactive are the calls of the source.

Dickkopf-related protein 1 (Homo sapiens), sequence (O94907 whole entry, looked up): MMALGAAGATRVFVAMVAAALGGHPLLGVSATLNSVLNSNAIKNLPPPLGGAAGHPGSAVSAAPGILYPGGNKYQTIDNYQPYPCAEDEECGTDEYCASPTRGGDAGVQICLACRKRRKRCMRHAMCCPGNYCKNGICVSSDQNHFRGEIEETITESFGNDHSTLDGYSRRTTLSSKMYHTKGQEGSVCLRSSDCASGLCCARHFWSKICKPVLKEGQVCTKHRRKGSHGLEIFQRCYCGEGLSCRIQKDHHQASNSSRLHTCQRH
Torsin-1A-interacting protein 2 (Homo sapiens), sequence (Q8NFQ8 whole entry, looked up): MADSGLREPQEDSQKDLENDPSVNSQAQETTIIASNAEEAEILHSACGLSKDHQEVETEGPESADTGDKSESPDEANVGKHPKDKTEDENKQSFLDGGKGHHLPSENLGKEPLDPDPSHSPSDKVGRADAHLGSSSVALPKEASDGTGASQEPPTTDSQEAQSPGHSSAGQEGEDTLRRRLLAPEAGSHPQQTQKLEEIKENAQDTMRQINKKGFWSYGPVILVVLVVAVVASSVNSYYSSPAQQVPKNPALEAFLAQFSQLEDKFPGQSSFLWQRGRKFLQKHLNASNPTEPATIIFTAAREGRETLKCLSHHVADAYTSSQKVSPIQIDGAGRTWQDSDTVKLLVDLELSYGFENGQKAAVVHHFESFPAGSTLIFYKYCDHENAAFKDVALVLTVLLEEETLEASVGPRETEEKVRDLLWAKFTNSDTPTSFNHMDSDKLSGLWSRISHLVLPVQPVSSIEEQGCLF
Fibroblast growth factor 10 (Homo sapiens), sequence (O15520 whole entry, looked up): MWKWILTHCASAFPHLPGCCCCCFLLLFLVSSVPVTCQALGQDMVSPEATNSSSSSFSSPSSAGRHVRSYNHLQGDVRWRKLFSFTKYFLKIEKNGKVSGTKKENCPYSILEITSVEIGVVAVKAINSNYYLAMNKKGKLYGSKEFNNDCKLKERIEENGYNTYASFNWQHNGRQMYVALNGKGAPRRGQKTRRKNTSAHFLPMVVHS
Epidermal growth factor receptor (Homo sapiens), sequence (P00533 whole entry, looked up): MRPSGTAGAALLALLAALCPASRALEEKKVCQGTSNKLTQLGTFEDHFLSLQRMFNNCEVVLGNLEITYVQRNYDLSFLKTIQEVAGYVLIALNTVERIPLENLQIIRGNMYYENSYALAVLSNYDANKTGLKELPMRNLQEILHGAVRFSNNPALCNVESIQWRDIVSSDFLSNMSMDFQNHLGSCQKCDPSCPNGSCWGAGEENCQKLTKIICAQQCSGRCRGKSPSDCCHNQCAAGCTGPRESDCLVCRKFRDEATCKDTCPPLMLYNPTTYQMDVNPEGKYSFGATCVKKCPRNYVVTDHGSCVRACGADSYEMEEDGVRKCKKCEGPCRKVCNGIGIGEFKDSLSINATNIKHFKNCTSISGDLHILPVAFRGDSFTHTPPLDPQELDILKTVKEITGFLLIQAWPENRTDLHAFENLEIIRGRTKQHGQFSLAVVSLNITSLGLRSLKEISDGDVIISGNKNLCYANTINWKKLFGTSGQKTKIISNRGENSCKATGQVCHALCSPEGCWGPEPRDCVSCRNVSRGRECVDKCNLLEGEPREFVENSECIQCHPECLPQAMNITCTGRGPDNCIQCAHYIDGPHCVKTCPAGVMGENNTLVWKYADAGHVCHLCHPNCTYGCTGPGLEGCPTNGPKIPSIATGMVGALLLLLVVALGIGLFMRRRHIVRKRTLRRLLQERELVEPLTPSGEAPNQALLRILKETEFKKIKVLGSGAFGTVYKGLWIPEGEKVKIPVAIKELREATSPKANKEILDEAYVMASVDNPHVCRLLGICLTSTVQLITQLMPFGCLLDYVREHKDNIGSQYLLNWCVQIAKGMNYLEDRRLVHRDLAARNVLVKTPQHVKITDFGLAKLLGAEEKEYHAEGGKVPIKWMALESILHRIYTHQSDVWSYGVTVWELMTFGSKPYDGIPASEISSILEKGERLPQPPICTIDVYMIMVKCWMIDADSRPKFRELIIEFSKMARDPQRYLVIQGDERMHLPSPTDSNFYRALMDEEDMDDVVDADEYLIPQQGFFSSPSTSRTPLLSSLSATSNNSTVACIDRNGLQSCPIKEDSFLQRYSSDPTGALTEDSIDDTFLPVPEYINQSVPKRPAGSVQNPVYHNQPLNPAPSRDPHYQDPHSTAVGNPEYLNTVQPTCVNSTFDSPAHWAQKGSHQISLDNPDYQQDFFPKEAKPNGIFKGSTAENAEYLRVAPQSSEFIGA

For the molecule `C[C@@H]1CC[C@H]2C(=O)O[C@@H](CN=[N+]=[N-])CN2[C@H]1c1ccc(Br)cc1`, the composite z-score in assay [1] was 1.34; in assay [5], 1.69; in [7], -0.15; in assay [8], 0.553; in [9] it was 0.679; in [10], -0.104. Further, the composite z-score in assay [11] was 0.584; in assay [12], 0.0195; in assay [13] it was -0.669; in [15] it was 0.382; in [16], 0.636; in assay [17] it was 0.343. Moreover, the composite z-score turned out to be 0.345 in assay [18], 0.857 in [19] and 0.455 in assay [20]. In addition, the z-score in assay [2] was 1.85 (inactive); in assay [3], -10.5 (active); in [4], 32.7 (active); in assay [6], 0.176 (inactive); in assay [14], 0.659 (inactive).

As to `COCOc1ccc(Br)cc1C(=O)C=Cc1ccc2c(c1)OCO2`, the composite z-score in [1] was 0.253; in assay [5], -0.57; in [7], -0.16; in assay [8], 0.698; in assay [9] it was 0.0871; in assay [10], -0.0834. Moreover, the composite z-score in [11] is -0.0162; in assay [12] it was -0.304; in assay [13], -0.662; in assay [15] it was 0.59; in [16], -0.207; in [17] it was 0.524. Moreover, the composite z-score came out at 0.679 in [18], 0.665 in [19] and 1.22 in assay [20]. For the same molecule, the z-score in assay [2] is -0.827 (inactive); in assay [3] it was -7.01 (inactive); in assay [4] it was 32.1 (active); in assay [6], 0.368 (inactive); in [14], -0.838 (inactive).

`CO[C@H]1COC(=O)CCC[C@H](C)[C@H](OC)COC(=O)CC=C[C@@H]1C`: the composite z-score in [1] is 1.12; in assay [5] it was -1.88; in assay [7] it was -0.0113; in [8] it was 1.13; in assay [9] it was -0.398; in [10], 0.0278. For the same molecule, the composite z-score was 1.49 in assay [11]; -0.427 in assay [12]; -0.931 in [13]; -0.0317 in assay [15]; 0.0951 in [16]; 0.822 in assay [17]. Besides, the composite z-score in assay [18] was found to be 1.04; in assay [19], 0.872; in [20], 1.43. The z-score in assay [2] is -1.3 (inactive); in assay [3], -0.654 (inactive); in [4], -1.59 (inactive); in assay [6] it was -0.0243 (inactive); in [14], -1.39 (inactive).

As to `CC(=O)OC[C@H]1O[C@H](C#CCCc2ccccc2)C=C[C@@H]1OC(C)=O`, the composite z-score is 0.374 in assay [1]; 1.38 in assay [5]; 0.0092 in assay [7]; 0.57 in assay [8]; 0.341 in [9]; -0.021 in [10]. The composite z-score in assay [11] was 1.05; in assay [12], -0.0993; in assay [13] it was -0.438; in assay [15] it was 0.787; in assay [16], -0.113; in assay [17], 0.187. Besides, the composite z-score in assay [18] worked out at 0.981; in [19] it was 1.02; in [20], 0.309. Besides, the z-score in [2] is 0.664 (inactive); in assay [3], -2.4 (inactive); in assay [4] it was -0.116 (inactive); in [6], 0.396 (inactive); in [14], 0.181 (inactive).

With `COc1cccc([C@H]2Oc3ccc(OC)cc3C(=NO[C@@H](C)c3cc(-c4c(C)cc(C)cc4C)no3)[C@@H]2O)c1`, the composite z-score was -0.506 in assay [1]; -0.141 in assay [5]; 0.25 in assay [7]; -2.14 in assay [8]; -2.58 in assay [9]; -0.434 in [10]. For the same molecule, the composite z-score was 0.288 in [11]; 0.838 in assay [12]; 1.53 in [13]; -1.66 in assay [15]; -0.532 in [16]; -2.38 in assay [17]. The composite z-score in assay [18] was -1.99; in [19], -3.26; in assay [20], 0.313. Further, the z-score was 0.463 (inactive) in assay [2]; 1.49 (inactive) in assay [3]; 0.626 (inactive) in [4]; -0.169 (inactive) in assay [6]; -0.328 (inactive) in [14].
